PubChem BioAssay (NCI)
Compounds without any hit were thinned out: in the full panel of roughly 79,000, 15% have a hit. Unmarked numbers belong to inactive results. Activity calls are given as the source filed them. Rule as the data show it: active = growth inhibition above about 70%; inactive = the rest.

Columns and labels:
[1] = NCI Yeast Anticancer Drug Screen. Data for the rad50 strain (AID 155);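 also: 0% = growth of vehicle-only cultures of the same strain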; settings: S. cerevisiae rad50 strain growth inhibition, active compounds read high
How it was run: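 Compounds were tested on a yeast strain with an engineered DNA damage repair alteration; the reported value is growth inhibition normalised to vehicle treatment.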

[2] = NCI Yeast Anticancer Drug Screen. Data for the mec2-1 strain (AID 157); settings: S. cerevisiae mec2-1 strain, active compounds read high
How it was run: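 Test agents were screened against the mec2-1 yeast strain, with defined DNA repair or cell cycle alteration. Growth was scored as inhibition against vehicle-only controls.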

[3] = NCI Yeast Anticancer Drug Screen. Data for the sgs1 mgt1 strain (AID 161);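 also: 0% = growth of cultures given vehicle only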; settings: S. cerevisiae sgs1 mgt1 strain, active compounds read high
How it was run: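 Genetically altered yeast, compound exposure, growth inhibition relative to vehicle.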

[4] = NCI Yeast Anticancer Drug Screen. Data for the cln2 rad14 strain (AID 165);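 also: 0% = growth equal to vehicle treated cultures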; settings: S. cerevisiae cln2 rad14 strain, active compounds read high
How it was run: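 Growth of compound-exposed yeast (cln2 rad14 genotype) measured and expressed as inhibition relative to vehicle.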

[5] = NCI Yeast Anticancer Drug Screen. Data for the bub3 strain (AID 167); settings: S. cerevisiae bub3 mutant strain, active compounds read high
How it was run: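 Growth of a checkpoint-deficient yeast mutant is measured after compound exposure. Values represent inhibition relative to vehicle.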

[6] = NCI Yeast Anticancer Drug Screen. Data for the mlh1 rad18 strain (AID 175); settings: S. cerevisiae mlh1 rad18 strain growth inhibition, active compounds read high
How it was run: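 In this whole-cell yeast screen, a strain with altered DNA damage repair is challenged with compound, and its growth is measured against matched vehicle-treated controls.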

[7] = at 5.0 µM (retest, dose inferred, filed as 0.5)
[8] = at 50.0 µM (retest, dose inferred, filed as 5.0)

SMILES | growth inhibition [1, 7] | growth inhibition [1, 8] | growth inhibition ([1]; at 50.0 µM) | growth inhibition [2, 7] | growth inhibition [2, 8] | growth inhibition ([2]; at 50.0 µM) | growth inhibition [3, 7] | growth inhibition [3, 8] | growth inhibition ([3]; at 50.0 µM) | growth inhibition [4, 7] | growth inhibition [4, 8] | growth inhibition ([4]; at 50.0 µM) | growth inhibition [5, 7] | growth inhibition [5, 8] | growth inhibition ([5]; at 50.0 µM) | growth inhibition [6, 7] | growth inhibition [6, 8] | growth inhibition ([6]; at 50.0 µM)
CN(C)CCOC1(CC2CCCCC2)CCC(C(C)(C)C)CC1 (stereo not given) | -9% | 100% (active) | 99% (active) | -17% | 99% (active) | 99% (active) | -6% | 99% (active) | 99.4% (active) | 11% | 100% (active) | 99.5% (active) | -1% | 100% (active) | 98.9% (active) | 14% | 100% (active) | 99.3% (active)
C/C(=N\NC(=S)N1CC(C)OC(C)C1)c1ncccn1 (stereo not given) | 53% | 81% (active) | 99.5% (active) | 43% | 100% (active) | 99.4% (active) | 52% | 100% (active) | 99.5% (active) | 52% | 99% (active) | 99.2% (active) | 44% | 99% (active) | 99.3% (active) | 80% (active) | 99% (active) | 99.3% (active)
Fc1ccc(C2(CCCN3CCc4[nH]c5cc(F)ccc5c4C3)OCCO2)cc1 | 31% | 97% (active) | 70.2% (active) | 27% | 98% (active) | 79% (active) | 25% | 99% (active) | 84.5% (active) | 18% | 96% (active) | 83.3% (active) | 24% | 98% (active) | 39.5% | 29% | 99% (active) | 91% (active)
CCO/C=C1N=C(/C=C/c2ccccc2Cl)OC/1=O | -6% | 84% (active) | 65% | 13% | 58% | 45.4% | 9% | 52% | 50.2% | 9% | 81% (active) | 20.2% | 13% | 81% (active) | 36.9% | -2% | 86% (active) | 71.7% (active)
CCOC(=O)c1c(C)[nH]c(C(=O)C(N)C(=O)OCC)c1C (stereo not given) | 8% | -3% | 98% (active) | 6% | -6% | 99.5% (active) | 7% | -1% | 98.8% (active) | 3% | -1% | 99.5% (active) | -3% | -5% | 99.4% (active) | 4% | -6% | 99% (active)
C=C(CN(C)C)C(=O)c1ccc(C)cc1C | 34% | 99% (active) | 99.4% (active) | 18% | 99% (active) | 99.5% (active) | 64% | 99% (active) | 99.4% (active) | 24% | 99% (active) | 99.3% (active) | 77% (active) | 99% (active) | 56% | 74% (active) | 99% (active) | 99.2% (active)
CC12CCC(O)CC1=CCC1C2CCC2(C)C(NC(=O)C(Cc3ccc(O)cc3)NC(=O)OCc3ccccc3)CCC12 (stereo not given) | 24% | 94% (active) | -7.7% | 21% | 97% (active) | 2.95% | 22% | 96% (active) | -2.85% | 21% | 94% (active) | 38.6% | -4% | 93% (active) | -5.4% | 41% | 96% (active) | -8.2%
Oc1[nH]c2ccccc2c1N=NC(=S)N1CCCCCC1 | 6% | 98% (active) | 54.5% | -5% | 97% (active) | 72.2% (active) | -13% | 98% (active) | 83.2% (active) | -17% | 98% (active) | 78.5% (active) | -28% | 99% (active) | 87.1% (active) | -8% | 98% (active) | 79.8% (active)
SCCCCCCCCCCS | 0% | 98% (active) | 98.9% (active) | 0% | 99% (active) | 99.4% (active) | 1% | 89% (active) | 99% (active) | 4% | 94% (active) | 87.3% (active) | 2% | 99% (active) | 97.5% (active) | -1% | 96% (active) | 99.1% (active)
Cn1c2nc(-[n+]3ccccc3)nc-2c([O-])n(C)c1=O | 1% | 3% | -15.8% | 3% | 7% | -2.25% | -1% | 39% | 2.1% | -2% | 7% | 70% (active) | -1% | 0% | -6.95% | -1% | 8% | -8.75%
O=CC(=O)CC(O)CO (stereo not given) | 0% | 74% (active) | 78.4% (active) | 5% | 69% | 72.9% (active) | 4% | 81% (active) | 67.6% | 1% | 94% (active) | 89.3% (active) | 0% | 87% (active) | 98.7% (active) | -14% | 67% | 76.3% (active)
C/C(=N\NC(=S)NNC(=S)N1CCCc2ccccc21)c1ccccn1 | 3% | 96% (active) | 95.9% (active) | -16% | 96% (active) | 95.7% (active) | 30% | 97% (active) | 96.7% (active) | -23% | 96% (active) | 95.8% (active) | -6% | 97% (active) | 90.7% (active) | 5% | 95% (active) | 95.6% (active)
Nc1cc2c(cc1/C=C(\C(=O)O)c1ccccc1)OCO2 | -1% | -4% | 52.2% | -11% | -8% | -8.75% | -5% | -8% | 56% | -4% | 9% | -24.6% | -6% | 2% | -5.95% | -3% | -2% | 15.2%
O=C(Cl)c1ccc(N=Nc2ccccc2)cc1 | 2% | 31% | 69.5% | -1% | 23% | 37% | -1% | 14% | 47.5% | 0% | 23% | 49.2% | 1% | 21% | 65.5% | 3% | 27% | 80% (active)
Cc1ccc2c(c1)C(O)(c1ccccc1)CCS2 (stereo not given) | 87% (active) | 95% (active) | 90.2% (active) | 58% | 97% (active) | 77.2% (active) | 86% (active) | 97% (active) | 91.8% (active) | 16% | 96% (active) | 71.2% (active) | 46% | 96% (active) | 86.8% (active) | 66% | 94% (active) | 94.3% (active)
O=C1C(Cl)=C(c2ccccc2)C1Cl (stereo not given) | 97% (active) | 100% (active) | 99.2% (active) | 98% (active) | 99% (active) | 99.5% (active) | 99% (active) | 100% (active) | 99.7% (active) | 98% (active) | 99% (active) | 99.5% (active) | 96% (active) | 99% (active) | 99.5% (active) | 99% (active) | 99% (active) | 99.2% (active)
Nc1nnc2nc(CC(=O)c3ccc([N+](=O)[O-])cc3)c(CC(=O)c3ccc([N+](=O)[O-])cc3)nn12 | 6% | -3% | 3.7% | 15% | 15% | 19.2% | 6% | 2% | 11.8% | 4% | 4% | 43.1% | 6% | 1% | 0.8% | 4% | 26% | 3.05%
O=C1c2ccccc2C(=O)c2sc(Nc3cc(Cl)ccc3Cl)nc21 | 58% | 98% (active) | 82.3% (active) | 72% (active) | 99% (active) | 88.2% (active) | 67% | 99% (active) | 88.3% (active) | 52% | 97% (active) | 86.5% (active) | 87% (active) | 98% (active) | 83.8% (active) | 63% | 98% (active) | 90.5% (active)
CN(C)CCCNc1ccc(O)c2c1C(=O)c1ccccc1C2=O | 93% (active) | 99% (active) | 89.9% (active) | 95% (active) | 99% (active) | 87.8% (active) | 96% (active) | 99% (active) | 88.2% (active) | 32% | 98% (active) | 67% | 92% (active) | 98% (active) | 89.7% (active) | 97% (active) | 99% (active) | 89.6% (active)
Cn1c(=O)c2c(ncn2CCCCOc2ccc3c(c2)[n+]([O-])nc(N)[n+]3[O-])n(C)c1=O | 4% | 38% | 44% | 14% | 23% | 51.9% | 5% | 34% | 69.9% | -23% | 52% | 69% | -8% | 63% | 56.5% | 32% | 82% (active) | 75.8% (active)
